Results reported in PubChem BioAssay AID485270 (The Scripps Research Institute Molecular Screening Center, 2010).
Among all 330,000 compounds or so, about 5,800 (1.8%) were called active. Rule as the data show it: active = inhibition mostly above about 38% (no sharp cut-off); inactive = mostly below about 40%. This excerpt belongs to a sample that is enriched for actives.

These compounds were tested against Orexin/Hypocretin receptor type 1 (Homo sapiens) (UniProt O43613) (assay: antagonists of human orexin 1 receptor (OX1R) (AID 485270;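 also: 0% = agonist challenge alone and 100% = reference antagonist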)). Conditions: OX1R-expressing cells, FRET antagonist read-out; at 6.6 µM; stronger effect = higher value.
Chain of Orexin/Hypocretin receptor type 1 (Homo sapiens) (O43613 whole entry, looked up): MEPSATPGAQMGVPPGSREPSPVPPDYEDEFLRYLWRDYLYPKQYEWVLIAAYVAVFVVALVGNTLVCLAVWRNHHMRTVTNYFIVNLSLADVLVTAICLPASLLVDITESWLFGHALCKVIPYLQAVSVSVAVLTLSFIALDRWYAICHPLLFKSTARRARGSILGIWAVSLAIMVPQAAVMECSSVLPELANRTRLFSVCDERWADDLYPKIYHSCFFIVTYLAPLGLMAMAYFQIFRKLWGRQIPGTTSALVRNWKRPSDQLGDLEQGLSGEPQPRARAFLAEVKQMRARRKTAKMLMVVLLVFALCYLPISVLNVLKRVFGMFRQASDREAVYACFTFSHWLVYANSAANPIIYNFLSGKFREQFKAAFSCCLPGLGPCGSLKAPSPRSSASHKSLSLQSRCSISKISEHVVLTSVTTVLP

inhibition, active:
O=[N+]([O-])c1c(NCCO)cc(Sc2nc3ccccc3s2)c2nonc12 90.3%
N#Cc1c(NC(=O)CCCN2C(=O)c3ccccc3C2=O)oc(-c2ccccc2)c1-c1ccccc1 48.7%
COc1ccc(NC(=O)CSc2nnc(-c3cccs3)n2Cc2ccco2)cc1OC 41.6%
CN1C(=O)/C(=C\c2cc(Br)cs2)c2ccccc21 63.8%
CCn1c(C)nc2c1C(=O)c1ccccc1C2=O 99.7%
O=C(Nc1ncc([N+](=O)[O-])s1)C1COc2ccccc2O1 (centres undefined) 57.4%
CC1CCCCC1NC(=O)C1CCCN1S(=O)(=O)c1cccc2nsnc12 (centres undefined) 73.9%
COc1ccc(S(=O)(=O)NC(C)c2ccccc2)cc1C(=O)N1CCCCC1 (centres undefined) 78.9%
COc1ccc(C(=O)O/N=C(\N)c2ccccn2)cc1[N+](=O)[O-] 28.6%
COc1cccc(CNC(=O)CN2C(=O)NC(Cc3ccccc3)(c3ccccc3)C2=O)c1 (centres undefined) 40.8%
COC(=O)c1sccc1NC(=O)CSc1ccccc1NS(=O)(=O)c1cc(Cl)ccc1Cl 60.7%

inhibition, inactive:
COc1cccc(-c2sc3ccc(OC)cc3c2-c2ccc(OCCN3CCCCC3)cc2)c1 3.65%
COc1cc(OC)cc(-c2sc3ccc(OC)cc3c2-c2ccc3cc[nH]c3c2)c1 18.3%
CCCNC(=O)C1CC(=O)N(c2ccc(OCC(=O)Nc3cccc(C)c3C)cc2)C1 (centres undefined) 7.42%
COc1cccc(N2CCN(C(=O)C3CCCN(S(=O)(=O)c4cnc[nH]4)C3)CC2)c1 (centres undefined) 4.15%
CC1CCCCC12NC(=O)N(CC(=O)N1CCN(c3ccccc3)CC1)C2=O (centres undefined) -1.13%
CCn1c(SCC(=O)c2ccc(Cl)s2)nnc1-c1cccs1 26.9%
COc1ccc(S(=O)(=O)Nc2cccc3c2O[C@H](CN(C)S(=O)(=O)c2ccc(OC)cc2)[C@@H](C)CN([C@H](C)CO)C3=O)cc1 -2.59%
N#Cc1cc([N+](=O)[O-])ccc1NC(=O)COC(=O)c1cnccn1 30.6%
Cc1ccc(S(=O)(=O)NC[C@H]2O[C@@H](n3cnc4c(N)ncnc43)[C@H](O)[C@@H]2O)s1 -6.3%
C=CCSc1nnc(NC(=O)c2ccc(NC(C)=O)cc2)s1 5.19%
COc1cccc2cc(C(N)=O)/c(=N\NC(=O)c3ccccc3)oc12 5.27%
CCN(CC(=O)NC(C)C)C(=O)c1cc(S(=O)(=O)N2CCCCC2)ccc1N1CCCCC1 4.56%
O=C(NCCc1c[nH]c2ccccc12)c1cc2ccccc2oc1=O 1.13%
COc1ccc(CCOC2OC(CO)C(OC(=O)/C=C/c3ccc(O)c(OC)c3)C(O[C@H]3O[C@@H](C)[C@H](O)[C@@H](O)[C@H]3O)C2O)cc1O (some centres undefined) 3.08%
CCCCNC(=O)C(C)N(CCN(C)C)C(=O)CCCCCN1C(=O)NC(c2ccc(Cl)cc2)C(C(=O)OCc2ccccc2)=C1C (centres undefined) 7.69%
Cc1ccc2occ(/C=N/NC(=O)c3ccccc3C)c(=O)c2c1 11.9%
Cc1cccc(NC(=O)NC(=S)NC(=O)c2ccccc2)c1 39.1%
COc1ccc(CNC(=O)C[C@H]2C[C@H](C(=O)N3CCOCC3)[C@@]3(CCC4CCCC4)c4[nH]c5ccc(Cl)cc5c4CCN3C2=O)cc1OC 0.33%
Cc1c(C#N)c2ncn(CC#N)c(=O)c2n1-c1ccccc1 16.1%
CN(CC(=O)Nc1cccc2c1CCCC2)S(=O)(=O)c1ccc(Cl)cc1 3.84%
Cn1cccc1C(=O)OCC(=O)c1ccc(Br)s1 5.79%
O=C(COc1ccccc1F)NNC(=O)c1cc(Br)ccc1Cl 12.4%
COc1ccccc1N(CCOc1ccccc1)S(=O)(=O)c1ccccc1 26.3%
Cc1ccc(S(=O)(=O)Nc2ccc3c(c2)C(=O)N([C@H](C)CO)C[C@@H](C)[C@@H](CN(C)C(=O)Nc2cccc4ccccc24)O3)cc1 2.14%
Cc1ccc(CNC(=O)CCNS(=O)(=O)c2cccc3nonc23)cc1 9.03%
COc1cc(Cl)ccc1OCc1cc(C(=O)N2CC[C@@H]3CCCC[C@H]3C2)no1 -0.82%
Cc1cc(NC(=O)CSc2ncc(C(F)(F)F)cc2Cl)no1 0.5%
O=C(Cn1cnc2cc([N+](=O)[O-])ccc2c1=O)NC(=O)NCc1ccccc1 23.1%
Cc1ccc(S(=O)(=O)N2CCCC(C(=O)N3CCN(C)CC3)C2)cc1 (centres undefined) 16.7%
CCOC(=O)C1CCN(C(=O)CN2C(=O)NC(C)(c3ccc4cc(OC)ccc4c3)C2=O)CC1 (centres undefined) 9.95%
COc1cccc(CNC(=O)COC(=O)CN2C(=O)NC3(CCCCC3C)C2=O)c1 (centres undefined) 4.53%
COc1ccc2[nH]c3c(c2c1)CCN1C(=O)C(CC(=O)NCCCN(C)C)C[C@H](C(=O)N2CCOCC2)[C@@]31CCC1CCCC1 (some centres undefined) -1.98%
COc1cccc(CC(=O)OCC(=O)NCc2ccc3c(c2)OCO3)c1 4.94%
O=C(CN1C(=O)NC2(CCCCCC2)C1=O)NCc1ccc(F)cc1 6.28%
COc1ccc(-c2nc3cnccn3c2NC2CCCCC2)cc1-c1cccc(Cl)c1 14.3%
CC1Cc2ccccc2N1S(=O)(=O)c1cccc(C(=O)OCC(=O)N2CCOCC2)c1 (centres undefined) 7.49%
COc1ccc(S(=O)(=O)N2CCN(c3cnccn3)CC2)cc1 16.4%
O=C(COC(=O)c1ccccc1O)NCc1ccco1 9.75%
COc1ccc2nc3n(c(=O)c2c1)-c1cc(C)ccc1C(=O)NC3Cc1ccc(O)cc1 (centres undefined) 4.12%
O=C(CNC(=O)c1ccccc1F)OCC(=O)c1c[nH]c2ccccc12 3.49%
CC[C@]12c3[nH]c4ccc(OC)cc4c3CCN1C(=O)C(CC(=O)NCCN1CCOCC1)C[C@@H]2C(=O)N1CCN(C(=O)C2CC2)CC1 (some centres undefined) 17.4%
CCOCc1c(C(=O)N2CCN(Cc3ccc(Br)s3)CC2)oc2ccccc12 5.32%
COc1cc(C(=O)Nc2oc(-c3ccccc3)c(-c3ccccc3)c2C#N)cc(OC)c1OC 24.6%
